The text below walks through data of PubChem BioAssay (EPA / NIEHS).

SMILES strings stand for the structures. Active and inactive are the calls of the source. Rule for the calls: active = hit-call score of the fitted dose curve at least 0.9, where 1 is the maximum; inconclusive = response in the unintended direction; inactive = score below 0.9.

This test in a line: Tanguay_ZF_120hpf_ActivityScore_legacy: (Legacy) Oregon State University Tanguay Lab 120 Hour Post-fertilization zebrafish Assay Score for Activity (AID 2283742).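 For AC50: dechorionated Tropical 5D wild-type zebrafish embryos held singly per well.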 The procedure, abridged: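 Binary scoring of mortality and morphology by brightfield at 24 and 120 hpf, summarised into one activity score from 18 components relative to DMSO. Wild-type Tropical 5D zebrafish, chorion removed at 4 hpf, static exposure 6–120 hpf, 28 °C.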
As for `Cc1ncc(CO)c(CO)c1O`, the compound was called inactive.
The same measure, in the same setting: the result for `Cc1ccc(C(C)C)cc1` reads “inactive”.
On to `CC(O)CC(C)(C)O` (stereo not drawn), for which the compound was called inactive.
As for `COc1ccc2cc(S(=O)(=O)N[C@H](CC(=O)N[C@H](Cc3ccc(CN4[C@H](C)CCC[C@@H]4C)cc3)C(=O)N(C)C(C)C)c3ccc4c(c3)OCO4)ccc2c1`, the outcome was inactive.
Consider `COCC(C)OCC(C)OCC(C)O` (stereo not drawn), for which the result was inactive.
On the same count and under the same terms, the value for `CCCC(=O)OCCC(C)C` was “inactive”.
The same measure, in the same setting: the result for `CCCCCCCCCC(=O)O` reads “inactive”.
Still for that read-out and setting: the value for `CC1=CC(=O)/C(=C(/C)O)C(=O)O1` was “inactive”.
For `CN(C)C(=O)C1(N2CCCCC2)CCN(CC[C@@]2(c3ccc(Cl)c(Cl)c3)CN(C(=O)c3ccccc3)CCO2)CC1`, the AC50 is 16.2 µM (active).
Take `c1ccc2ccccc2c1`: the outcome was inactive.
The same measure, in the same setting: the result for `O=C(OCCCCCCOC(=O)c1ccccc1)c1ccccc1` reads “inactive”.
`CN(C)c1ccc(C(=C2C=CC(=[N+](C)C)C=C2)c2ccc(N(C)C)cc2)cc1`: the AC50 is 1.66 µM (active).
Consider `Cc1cn([C@H]2C[C@H](N=[N+]=[N-])[C@@H](CO)O2)c(=O)[nH]c1=O`, for which the call was inactive.
Take `OCCO`: the result was inactive.
In the case of `CC1(C)NC(=O)N(c2ccc([N+](=O)[O-])c(C(F)(F)F)c2)C1=O`, the call was inactive.
On the same count and under the same terms, the result for `CCCOC(=O)c1cc(O)c(O)c(O)c1` reads “inactive”.
As for `CCOC(=O)O[C@H](C)OC(=O)c1ccc2c(c1)cc(C(=O)NC1CCN(C(C)C)CC1)n2Cc1cc(-c2ccc(Cl)s2)on1`, the AC50 is 34.8 µM (active).
Consider `CN(C[C@@H](CC[N+]12CCC(C3CCCCC3)(CC1)CC2)c1ccc(Cl)c(Cl)c1)C(=O)c1cc(C(F)(F)F)cc(C(F)(F)F)c1`, for which the AC50 is 46.9 µM (active).
